PubChem BioAssay (NCATS)
Results filed as inconclusive are left out. The source made the active and inactive calls. The call rests on the fitted dose curve; in most records, active means well fitted cell-killing curve with a large enough effect; inconclusive means small, poorly fitted or top-dose-only effect; inactive means flat fitted curve, though single readings scatter.

Assay: Quantitative highthroughput screen to assess conditional lethalithy of P12 Ichikawa cells grown in RPMI1640 with dialyzed fetal bovine serum (RPMI+ds) (AID 1963880);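 on viability: 100% = DMSO wells and 0% = empty wells on each plate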
Details: ATP luminescence, 48 h; Potency: P12-Ichikawa viability; series mostly up to 45.8 µM; viability: at the top concentration
In short: (§1)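 Each medium arm—HPLM with 10% dialyzed FBS, or RPMI1640 with 5 mM glucose and 10% untreated or dialyzed FBS—was screened against an 11-point, 3-fold compound titration for 48 h at 37 °C, with CellTiter-Glo luminescence as endpoint.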
Further: nearly all actives have a fitted effect of over 35% in size.
Potency means the concentration at half of the fitted maximal effect.

Row | Compound | Potency | viability
1 | CCOC1OC(=O)C[C@H]1NC(=O)[C@@H]1CCCN1C(=O)[C@@H](NC(=O)c1ccc(N)c(Cl)c1)C(C)(C)C (stereo not given in full) | 3.32 µM (active) | 
2 | Cc1cc(N2CCOCC2)cc2[nH]c(-c3c(NC[C@@H](O)c4cccc(Cl)c4)cc[nH]c3=O)nc12 |  | 78.1% (inactive)
3 | COc1cc(OC)c(C=CS(=O)(=O)Cc2ccc(OC)c(NCC(=O)O)c2)c(OC)c1 | 0.166 µM (active) | 
4 | Cc1[nH]c(C=C2C(=O)Nc3ccc(S(=O)(=O)N(C)c4cccc(Cl)c4)cc32)c(C)c1C(=O)N1CCN(C)CC1 | 14.8 µM (active) | 
5 | CCNC(=O)CCCC=CC[C@@H]1[C@H](C=CC(O)CCc2ccccc2)[C@@H](O)C[C@@H]1O (stereo not given in full) |  | 91.3% (inactive)
6 | CON=C(C(=O)N[C@@H]1C(=O)N2C(C(=O)O)=C(CSC(=O)c3ccco3)CS[C@H]12)c1csc(N)n1 |  | 100% (inactive)
7 | COc1cc(C(C)=O)ccc1OCCCN1CCC(c2noc3cc(F)ccc23)CC1 |  | 81.3% (inactive)
8 | O=C(O)C=Cc1ccc(O)c(O)c1 | 26.4 µM (active) | 
9 | CCCCCN=C(N)NN=Cc1c[nH]c2ccc(OC)cc12 | 14.8 µM (active) | 
10 | CC(C)(C)c1[nH]cnc1C=c1[nH]c(=O)c(=Cc2ccccc2)[nH]c1=O | 0.0108 µM (active) | 
11 | O=c1[nH]c(=O)n([C@H]2C[C@@H](O)[C@@H](CO)O2)cc1F | 0.0743 µM (active) | 
12 | CCOc1ccccc1N=Nc1c(C)[nH]n(-c2nc(-c3ccccc3)cs2)c1=O |  | 96.3% (inactive)
13 | COC(=O)[C@H](c1ccccc1Cl)N1CCc2sccc2C1 | 11.8 µM (active) | 
14 | COC(=O)C=CC(=O)OC | 1.48 µM (active) | 
15 | CN[C@H]1[C@@H](O[C@@H]2[C@H](O[C@@H]3[C@@H](O)[C@@H](O)[C@@H](N=C(N)N)[C@@H](O)[C@@H]3N=C(N)N)O[C@H](C)[C@@]2(O)C=O)O[C@@H](CO)[C@@H](O)[C@H]1O |  | 112% [at 15.3 µM] (inactive)
16 | CC(C)OC(=O)[C@H](C)N[P@](=O)(OC[C@H]1O[C@@H](n2ccc(=O)[nH]c2=O)[C@](C)(F)[C@H]1O)Oc1ccccc1 | 4.69 µM (active) | 
17 | CO[C@@H]1[C@@H](O)[C@H](O)[C@@H](n2c3c(Cl)cccc3c3c4c(c5c6cccc(Cl)c6[nH]c5c32)C(=O)NC4=O)O[C@@H]1CO | 0.264 µM (active) | 
18 | CC(C)N(CC[C@H](c1ccccc1)c1cc(CO)ccc1O)C(C)C |  | 109% (inactive)
19 | COc1cc2c(cc1OC)[C@@H]1Cc3ccc(OC)c(OC)c3CN1CC2 |  | 81.4% (inactive)
20 | COc1cc(CNC(=O)CCCCC=CC(C)C)ccc1O | 0.418 µM (active) | 
21 | COc1nccc(-c2c(-c3ccc(F)cc3)ncn2C2CCNCC2)n1 |  | 84.7% (inactive)
22 | COc1cc2nc(N(C)CCCNC(=O)C3CCCO3)nc(N)c2cc1OC (stereo not given) |  | 98.6% (inactive)
23 | N=C(N)c1ccc(OCCCCCOc2ccc(C(=N)N)cc2)cc1 |  | 85.9% (inactive)

Assay: Quantitative highthroughput screen to assess conditional lethalithy of P12 Ichikawa cells grown in RPMI1640 with untreated serum (RPMI+s) (AID 1963881);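 on viability: 100% = DMSO wells and 0% = empty wells without cells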
Details: ATP luminescence, 48 h; Potency: viability; series mostly up to 45.8 µM; viability: at the top concentration
In short: as §1

Row | Compound | Potency | viability
24 | CCOC1OC(=O)C[C@H]1NC(=O)[C@@H]1CCCN1C(=O)[C@@H](NC(=O)c1ccc(N)c(Cl)c1)C(C)(C)C (stereo not given in full) | 1.87 µM (active) | 
25 | Cc1[nH]c(C=C2C(=O)Nc3ccc(S(=O)(=O)N(C)c4cccc(Cl)c4)cc32)c(C)c1C(=O)N1CCN(C)CC1 | 18.7 µM (active) | 
26 | CNc1nc(-c2ccc3c(N)n[nH]c3c2)cc(N2C[C@@H](C(=O)NC3CCCCC3)CC[C@@H]2C)n1 | 16.6 µM (active) | 
27 | CON=C(C(=O)N[C@@H]1C(=O)N2C(C(=O)O)=C(CSC(=O)c3ccco3)CS[C@H]12)c1csc(N)n1 |  | 94.2% (inactive)
28 | COc1cc(C(C)=O)ccc1OCCCN1CCC(c2noc3cc(F)ccc23)CC1 |  | 85.5% (inactive)
29 | CCCCCN=C(N)NN=Cc1c[nH]c2ccc(OC)cc12 | 13.2 µM (active) | 
30 | CC(C)(C)c1[nH]cnc1C=c1[nH]c(=O)c(=Cc2ccccc2)[nH]c1=O | 0.0086 µM (active) | 
31 | CC(=O)Nc1sc2c(c1-c1nc3ccccc3s1)CNC2 | 16.6 µM (active) | 
32 | CCOc1ccccc1N=Nc1c(C)[nH]n(-c2nc(-c3ccccc3)cs2)c1=O |  | 97.5% (inactive)
33 | COC(=O)[C@H](c1ccccc1Cl)N1CCc2sccc2C1 | 9.35 µM (active) | 
34 | COC(=O)C=CC(=O)OC | 2.64 µM (active) | 
35 | CN[C@H]1[C@@H](O[C@@H]2[C@H](O[C@@H]3[C@@H](O)[C@@H](O)[C@@H](N=C(N)N)[C@@H](O)[C@@H]3N=C(N)N)O[C@H](C)[C@@]2(O)C=O)O[C@@H](CO)[C@@H](O)[C@H]1O |  | 104% [at 15.3 µM] (inactive)
36 | Cc1ccc(N(CC2=NCCN2)c2cccc(O)c2)cc1 |  | 97.1% (inactive)
37 | CC1(C)C(=O)N(CCN2CCC(C(=O)c3ccc(F)cc3)CC2)c2ccccc21 |  | 82.7% (inactive)
38 | CC=C(C)C(=O)O[C@H]1C(C)=C[C@]23C(=O)[C@@H](C=C(CO)[C@@H](O)[C@]12O)[C@H]1[C@@H](C[C@H]3C)C1(C)C | 0.0066 µM (active) | 
39 | CC(C)OC(=O)[C@H](C)N[P@](=O)(OC[C@H]1O[C@@H](n2ccc(=O)[nH]c2=O)[C@](C)(F)[C@H]1O)Oc1ccccc1 | 6.62 µM (active) | 
40 | O=c1[nH]c(=O)n([C@H]2C[C@@H](O)[C@@H](CO)O2)cc1C(F)(F)F | 3.72 µM (active) | 
41 | COc1cc2c(cc1O)CCC1C2CC[C@@]2(C)C1CC[C@@H]2O (stereo not given in full) | 2.64 µM (active) | 
42 | CO[C@@H]1[C@@H](O)[C@H](O)[C@@H](n2c3c(Cl)cccc3c3c4c(c5c6cccc(Cl)c6[nH]c5c32)C(=O)NC4=O)O[C@@H]1CO | 0.235 µM (active) | 
43 | COc1ccc(-c2oc3cc(OC)ccc3c2C(=O)c2ccc(C#N)cc2)cc1 | 1.32 µM (active) | 
44 | CC(C)N(CC[C@H](c1ccccc1)c1cc(CO)ccc1O)C(C)C |  | 105% (inactive)
45 | CC1=C(C)C(=O)C(C(CCCCCC(=O)O)c2ccccc2)=C(C)C1=O (stereo not given) | 8.33 µM (active) | 
46 | COc1ccc2cc3[n+](cc2c1OC)CCc1cc2c(cc1-3)OCO2 | 18.7 µM (active) | 
47 | COc1cc2c(cc1OC)[C@@H]1Cc3ccc(OC)c(OC)c3CN1CC2 |  | 78.5% (inactive)
48 | COc1cc(CNC(=O)CCCCC=CC(C)C)ccc1O | 0.833 µM (active) | 
49 | COc1nccc(-c2c(-c3ccc(F)cc3)ncn2C2CCNCC2)n1 |  | 94.2% (inactive)
50 | COc1cc2nc(N(C)CCCNC(=O)C3CCCO3)nc(N)c2cc1OC (stereo not given) |  | 110% (inactive)
